An excerpt weighted towards active compounds, which were near 7.3% of everything screened.
Vaccinia mCherry – vaccinia inhibition (mCherry reporter). Vaccinia virus mCherry reporter infection, fluorescence. Potency, µM (top dose mostly 36.5 µM), usual class: inhibitors. 310,000 compounds, 0.63% hits. AID 720579; calls by dose curve; tested in A549 cells; further: nearly all actives have a fitted effect of over 35% in size
FMDV inh – blocks foot and mouth disease virus | 410,000 compounds, 1.2% hits | AID 1159524 | FMDV antiviral cell-based qHTS | Potency, µM (doses to about 57.9 µM), most hits filed as inhibitors; calls by dose curve; tested in HEK293T cells; further: read-out not given here; nearly all actives have a fitted effect of over 45% in size
HCV inhibitor – blocks hepatitis C virus. Huh7.5.1 HCVcc-Cre infection, luciferase reporter, 44 h. Potency, µM (top dose mostly 41.8 µM), usual class: inhibitors. 340,000 compounds, 3.4% hits. AID 651820; active means well fitted inhibition curve with a large enough effect; inconclusive means small, poorly fitted or top-dose-only effect, or another doubt; inactive means no such curve, though single readings can be large or run the other way
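Reporter virus HCVcc-Cre (~0.5 moi) infects cells exposed to compound; seeding density 1,000 cells/well with 4 h settling beforehand. Luminescence, 15 sec read, taken 44 h post-infection following a 15 min RT substrate incubation.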
HCMV antiviral – human cytomegalovirus inhibition | 410,000 compounds, 4.5% hits | activity change, negative = inhibition, % at 57.5 µM | HFF cells, HCMV-luciferase reporter, 72 h; active compounds read low; in the data active means activity change below about -60%; inconclusive means no clear call, values can overlap the other calls; inactive means above about -39%
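Two compound doses tested in HFFs infected with HCMV-luciferase, MOI 1 PFU/cell, 72 h at 37C. Lysate luminescence read with OneGlo; data normalized against buffer-only and 10uM Salinomycin inhibitor controls.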
VACV Venus inh – vaccinia inhibition (Venus reporter); Potency, µM (titrated, usually from 36.5 µM), most hits filed as inhibitors; Vaccinia virus Venus reporter expression, fluorescence; AID 720580; 330,000 compounds, 0.46% hits; calls by dose curve; tested in A549 cells; further: nearly all actives have a fitted effect of over 30% in size
Each line names hits and unclear results; the compound was inactive in the other large screens.

COc1ccc(OC)c(S(=O)(=O)N2CCc3ccccc32)c1	none
C#Cc1ccc(NC(=O)C2(C)CCN2C(=O)C/C=C/c2ccccc2)cc1 (stereo unspecified)	none (no result: HCV inhibitor)
COc1cccc(/C=C2\SC(=S)N(CCCC(=O)Nc3ccc(C(=O)O)cc3)C2=O)c1	HCMV antiviral -79.8
O=C(NCCN1CCOCC1)c1cnn2c(-c3ccccc3)cc(-c3ccccc3)nc12	HCV inhibitor 11µM (no result: Vaccinia mCherry, VACV Venus inh)
O=C1CN(C(=O)COC(=O)CNC(=O)c2ccc(Br)o2)c2ccccc2N1	none
CCCN(CC(=O)Nc1ccccc1OC)C(=O)c1cc(-c2ccccc2)nn1-c1ccccc1	HCV inhibitor 11.2µM (no result: Vaccinia mCherry, VACV Venus inh)
O=C(Cn1ncc(Cl)c(Cl)c1=O)c1ccc2c(c1)OCCO2	Vaccinia mCherry inconclusive, FMDV inh inconclusive, HCV inhibitor 2µM, HCMV antiviral -81.1
CCOc1ccc(NC(=O)Cn2cc(C(=O)c3ccc(OCC)cc3)c(=O)c3cc4c(cc32)OCCO4)cc1	FMDV inh inconclusive (no result: HCV inhibitor)
O=C(Nc1cccc(S(=O)(=O)N2CCCCCC2)c1)c1cc(=O)c2ccccc2o1	FMDV inh 20µM, HCV inhibitor inconclusive
Cc1ccccc1NC(=O)CSc1nccn1C	none (no result: HCV inhibitor)
CC1(C)OC(c2ccccc2)=C/C(=C/C=Nc2ccccc2)O1	HCV inhibitor inconclusive
COc1ccccc1C(CC(=O)c1ccccc1)CC(=O)c1ccccc1	HCV inhibitor inconclusive, HCMV antiviral -77
COc1ccc2[nH]c(C)c(C(=O)CN(C)CC(OC)OC)c2c1	none (no result: FMDV inh, HCV inhibitor, HCMV antiviral)
Cc1ccc(C)c(S(=O)(=O)n2nc(C)c(S(=O)(=O)N3CCCCCC3)c2C)c1	none (no result: HCV inhibitor)
Cc1cccc2sc(N(CCCN(C)C)C(=O)c3ccc(S(=O)(=O)N4CCc5ccccc5C4)cc3)nc12	Vaccinia mCherry inconclusive, HCMV antiviral -100
Cc1ccc(NC(=O)/C(=C/c2cccc([N+](=O)[O-])c2)NC(=O)C2CCCCC2)c(C)c1	Vaccinia mCherry inconclusive, HCMV antiviral -96.3 (no result: FMDV inh)
COC(=O)[C@@]12C[C@@H](CC(=O)N3CCC(c4ccccc4)CC3)C(=O)N(Cc3cccc4ccccc34)C1=CCC(C)(C)C2	Vaccinia mCherry inconclusive (no result: HCV inhibitor)
CCCCn1c(=O)n(-c2cc(OC)ccc2OC)c(=O)c2c3c(sc21)CN(C(C)=O)CC3	none (no result: HCV inhibitor)
COC(=O)C1(Cc2cc(-c3ccc(Cl)cc3)no2)CCN(C(=O)OC(C)(C)C)CC1	HCV inhibitor 1µM
COc1ccc(NC(=O)C2CCN(c3nc(-c4ccc(OC)cc4)no3)CC2)cc1	HCV inhibitor inconclusive
COc1ccc(NC(=O)c2ccc(Cl)c(S(=O)(=O)N3CC(C)OC(C)C3)c2)cn1 (stereo unspecified)	FMDV inh inconclusive, HCV inhibitor 3.16µM, HCMV antiviral -89.7 (no result: Vaccinia mCherry, VACV Venus inh)
CN1\C(=C/C=C/C=C/C=[N+](C)C)C(C)(C)c2ccccc21	FMDV inh 15.8µM (no result: Vaccinia mCherry, VACV Venus inh)
CCCCOc1ccc(C(=O)N(Cc2ccc(C(C)C)cc2)C2CCS(=O)(=O)C2)cc1 (stereo unspecified)	none (no result: HCV inhibitor)
Cc1cc(=O)[nH]c(SCC(=O)Nc2ccc(S(N)(=O)=O)cc2)n1	HCMV antiviral -61.4
Cc1ccc(O)c(C(=O)c2cnc3c(c2)COc2ccccc2-3)c1	HCV inhibitor 10µM, HCMV antiviral -66
CCc1nnc(NC(=O)c2ccc(S(=O)(=O)N3CCc4ccccc4C3)cc2)s1	none
CN(C)c1ccc(-c2nn3c(-c4ccccc4Cl)nnc3s2)cc1	HCV inhibitor inconclusive, HCMV antiviral -74
O=C(NN=Cc1ccccc1O)C(=O)Nc1ccc(F)cc1	none (no result: Vaccinia mCherry, FMDV inh, HCV inhibitor, VACV Venus inh)
CCOc1ccc(CN(C)C(=O)CNC(=O)c2ccccc2)cc1	none
CCCCCc1ccc(OCCCC[n+]2ccc(C)cc2)c(CCCCC)c1	Vaccinia mCherry inconclusive, FMDV inh inconclusive, HCV inhibitor 6.3µM, HCMV antiviral -100, VACV Venus inh inconclusive
CC1=C(C(=O)N2CCCCCC2)CC(CC(=O)NC2CCCC2)C(=O)N1Cc1ccc(C(C)(C)C)cc1 (stereo unspecified)	none (no result: HCV inhibitor)
COc1ccc(S(=O)(=O)N(C)C)cc1NC(=O)CCCSc1ccccc1	none
O=S(=O)(NC1CC1)c1ccc(S(=O)(=O)N2CCc3ccccc32)cc1	FMDV inh inconclusive, HCV inhibitor inconclusive, HCMV antiviral -81
COc1cc(NC(=O)c2c(OC)cccc2OC)ccc1NC(=O)c1cc2ccccc2o1	Vaccinia mCherry inconclusive, HCV inhibitor 25µM, VACV Venus inh inconclusive

Screening results as filed in PubChem.
